Measurements: the supplement of paper PMC10849652
Of roughly 7,900 targets only a part is listed; those with a hit were picked by preference. About 0.6% of all pairs of compound and target were hits. Values without a mark were called inactive.

Tests used:
Assay in all cases: log2 fold change, soluble protein after heating vs DMSO (PISA); higher = thermal stabilisation; K562 cells, 10 uM, 30 min; active = over 0.2 and 3.5 SD of the protein, either way, in both replicates (recomputed)
IRAK-1-4 Inhibitor I = compound: C1COCCN1CCN2C3=CC=CC=C3N=C2NC(=O)C4=CC(=CC=C4)[N+](=O)[O-] [IRAK-1-4 Inhibitor I]
Outline: (§1)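 Aliquots of K562 cells (2×10^6 cells/mL) treated with 10 μM compound for 30 min were heated for 3 min over 48°C-58°C. After pooling and extraction in PBS with 0.5% NP-40 at 4°C, soluble protein from a 21,000xg, 90 min spin was quantified by TMTpro 16plex LC-MS/MS with channel sums equalised. Thermal stability is expressed against control samples, from duplicates, as a log2 fold change.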

ibrutinib = compound: C=CC(=O)N1CCC[C@@H](n2nc(-c3ccc(Oc4ccccc4)cc3)c3c(N)ncnc32)C1 [ibrutinib]
Outline: as §1

[1] = compound: CC(=O)c1cnc2ccc(-c3cc(Cl)c(O)c(Cl)c3)nc2c1N[C@H]1CC[C@H](CN(C)C)CC1
Outline: as §1

ralimetinib = compound: CC(C)(C)Cn1c(N)nc2ccc(-c3[nH]c(C(C)(C)C)nc3-c3ccc(F)cc3)nc21 [ralimetinib]
Outline: as §1

[2] = compound: CC(C)(O)CC(=O)NCCn1ccc2ncnc(Nc3ccc(Oc4cccc(C(F)(F)F)c4)c(Cl)c3)c21
Outline: as §1

[3] = compound: CC(C)C1=C2N=C(C=C(N2N=C1)NCC3=CC=CC=C3)NCCCCCCN
Outline: as §1

[4] = compound: CC(C)C[C@@H](C=O)NC(=O)[C@H](CC(C)C)NC(=O)[C@H](CC(C)C)NC(=O)OCc1ccccc1
Outline: as §1

pinometostat = compound: CC(C)N(C[C@H]1O[C@@H](n2cnc3c(N)ncnc32)[C@H](O)[C@@H]1O)[C@H]1C[C@@H](CCc2nc3cc(C(C)(C)C)ccc3[nH]2)C1 [pinometostat]
Outline: as §1

[5] = compound: CC1=C(C(CC(=O)N1)C2=CC=C(C=C2)C(F)(F)F)C(=O)NC3=C(C=C4C(=C3)C=NN4)F
Outline: as §1

[6] = compound: CC1=C(C2=C(C=C1)C(=O)C3=CC=CC=C3N2CCCN)C
Outline: as §1

[7] = compound: CC1=C(C=C(C=C1)NC(=O)C2=CC(=CC=C2)C(C)(C)C#N)NC3=CC4=C(C=C3)N=CN(C4=O)C
Outline: as §1

[8] = compound: CC1=C(C=C(C=C1)NC(=O)C2=CC(=CC=C2)N(C)C)NC(=O)C3=CC=C(C=C3)O
Outline: as §1

[9] = compound: CC1=CC=C(C=C1)SC2=C3C=C(SC3=CN=C2)C(=O)N
Outline: as §1

[10] = compound: CC1=NC(=CC=C1)C2=C(N=C(N2)C(C)(C)C)C3=CC4=NC=CN=C4C=C3
Outline: as §1

Nexturastat A = compound: CCCCN(Cc1ccc(C(=O)NO)cc1)C(=O)Nc1ccccc1 [Nexturastat A]
Outline: as §1

vemurafenib = compound: CCCS(=O)(=O)Nc1ccc(F)c(C(=O)c2c[nH]c3ncc(-c4ccc(Cl)cc4)cc23)c1F [vemurafenib]
Outline: as §1

[11] = compound: CCCS(=O)(=O)Nc1ccc(F)c(C(=O)c2c[nH]c3ncc(Cl)cc23)c1F
Outline: as §1

[12] = compound: CCCc1cc(C)[nH]c(=O)c1CNC(=O)c1cc(-c2ccnc(N3CCN(C)CC3)c2)cc2c1cnn2C(C)C
Outline: as §1

givinostat = compound: CCN(CC)Cc1ccc2cc(COC(=O)Nc3ccc(C(=O)NO)cc3)ccc2c1 [givinostat]
Outline: as §1

barasertib = compound: CCN(CCCOc1ccc2c(Nc3cc(CC(=O)Nc4cccc(F)c4)[nH]n3)ncnc2c1)CCOP(=O)(O)O [barasertib]
Outline: as §1

UniProt P61024, sequence (P61024 whole entry, looked up): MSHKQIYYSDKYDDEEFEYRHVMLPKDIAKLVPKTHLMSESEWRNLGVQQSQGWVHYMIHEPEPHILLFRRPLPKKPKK
UniProt Q8WUX2, sequence (Q8WUX2 whole entry, looked up): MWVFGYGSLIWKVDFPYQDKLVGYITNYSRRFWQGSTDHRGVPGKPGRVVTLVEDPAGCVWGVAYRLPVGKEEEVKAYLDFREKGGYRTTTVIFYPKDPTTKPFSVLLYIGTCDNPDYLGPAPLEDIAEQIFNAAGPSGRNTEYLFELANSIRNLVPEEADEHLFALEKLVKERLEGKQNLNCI
UniProt P83916, sequence (P83916 whole entry, looked up): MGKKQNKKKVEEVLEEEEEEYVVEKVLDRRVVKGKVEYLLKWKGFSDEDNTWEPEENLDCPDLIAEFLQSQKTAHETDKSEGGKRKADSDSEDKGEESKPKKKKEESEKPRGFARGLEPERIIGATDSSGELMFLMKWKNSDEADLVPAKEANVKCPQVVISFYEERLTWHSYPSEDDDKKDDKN
UniProt P16152, sequence (P16152 whole entry, looked up): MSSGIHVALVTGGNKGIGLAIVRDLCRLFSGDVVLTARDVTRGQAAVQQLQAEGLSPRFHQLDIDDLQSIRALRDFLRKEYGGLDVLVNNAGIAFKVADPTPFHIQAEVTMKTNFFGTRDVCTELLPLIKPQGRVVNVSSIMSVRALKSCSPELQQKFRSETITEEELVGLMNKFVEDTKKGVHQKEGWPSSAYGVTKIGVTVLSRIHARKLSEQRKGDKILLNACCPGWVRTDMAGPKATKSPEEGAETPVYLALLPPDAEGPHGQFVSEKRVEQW
UniProt P46109, sequence (P46109 whole entry, looked up): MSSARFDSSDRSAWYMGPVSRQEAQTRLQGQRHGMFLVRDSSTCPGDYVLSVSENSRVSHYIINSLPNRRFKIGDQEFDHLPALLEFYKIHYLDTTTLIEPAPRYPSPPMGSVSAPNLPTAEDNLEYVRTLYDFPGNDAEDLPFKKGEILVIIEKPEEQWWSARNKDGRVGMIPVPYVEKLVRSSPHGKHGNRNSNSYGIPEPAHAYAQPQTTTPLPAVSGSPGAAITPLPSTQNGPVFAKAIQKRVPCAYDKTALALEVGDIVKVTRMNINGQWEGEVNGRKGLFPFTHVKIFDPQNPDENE
UniProt Q9Y3X0, sequence (Q9Y3X0 whole entry, looked up): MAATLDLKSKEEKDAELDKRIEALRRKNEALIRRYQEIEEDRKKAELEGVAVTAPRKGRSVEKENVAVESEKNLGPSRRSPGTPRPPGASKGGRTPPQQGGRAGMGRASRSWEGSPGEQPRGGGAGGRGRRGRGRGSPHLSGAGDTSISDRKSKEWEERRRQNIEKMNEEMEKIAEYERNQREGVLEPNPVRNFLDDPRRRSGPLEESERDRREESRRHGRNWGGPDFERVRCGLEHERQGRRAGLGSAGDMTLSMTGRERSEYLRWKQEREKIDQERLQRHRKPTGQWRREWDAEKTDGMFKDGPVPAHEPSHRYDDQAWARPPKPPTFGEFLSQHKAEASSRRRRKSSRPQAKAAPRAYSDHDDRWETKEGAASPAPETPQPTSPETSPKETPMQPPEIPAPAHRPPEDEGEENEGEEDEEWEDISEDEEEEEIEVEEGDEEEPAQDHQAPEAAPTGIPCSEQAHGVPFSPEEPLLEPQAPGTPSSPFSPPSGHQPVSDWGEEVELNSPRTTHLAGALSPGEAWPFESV
UniProt Q9UNS2, sequence (Q9UNS2 whole entry, looked up): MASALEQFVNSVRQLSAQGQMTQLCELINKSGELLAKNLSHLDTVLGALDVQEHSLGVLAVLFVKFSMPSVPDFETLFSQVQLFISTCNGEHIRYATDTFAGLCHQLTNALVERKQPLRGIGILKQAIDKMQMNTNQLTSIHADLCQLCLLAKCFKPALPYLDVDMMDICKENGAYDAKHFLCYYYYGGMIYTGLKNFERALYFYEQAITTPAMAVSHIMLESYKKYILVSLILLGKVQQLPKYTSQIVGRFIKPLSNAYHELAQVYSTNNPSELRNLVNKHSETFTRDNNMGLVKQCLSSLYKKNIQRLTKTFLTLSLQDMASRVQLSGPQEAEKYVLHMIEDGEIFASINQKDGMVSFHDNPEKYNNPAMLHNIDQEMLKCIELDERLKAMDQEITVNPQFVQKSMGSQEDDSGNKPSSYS
UniProt P08174, sequence (P08174 whole entry, looked up): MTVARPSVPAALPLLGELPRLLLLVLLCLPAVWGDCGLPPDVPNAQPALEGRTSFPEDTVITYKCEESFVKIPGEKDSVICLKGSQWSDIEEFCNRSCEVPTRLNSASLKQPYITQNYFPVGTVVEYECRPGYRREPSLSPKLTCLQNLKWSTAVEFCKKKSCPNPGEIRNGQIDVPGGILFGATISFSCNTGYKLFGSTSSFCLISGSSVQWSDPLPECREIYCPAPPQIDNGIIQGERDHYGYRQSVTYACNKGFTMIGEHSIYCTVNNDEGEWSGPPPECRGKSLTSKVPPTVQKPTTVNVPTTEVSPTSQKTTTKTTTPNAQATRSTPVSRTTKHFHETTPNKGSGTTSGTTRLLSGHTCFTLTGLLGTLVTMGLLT
UniProt Q9NZN8, sequence (Q9NZN8 whole entry, looked up): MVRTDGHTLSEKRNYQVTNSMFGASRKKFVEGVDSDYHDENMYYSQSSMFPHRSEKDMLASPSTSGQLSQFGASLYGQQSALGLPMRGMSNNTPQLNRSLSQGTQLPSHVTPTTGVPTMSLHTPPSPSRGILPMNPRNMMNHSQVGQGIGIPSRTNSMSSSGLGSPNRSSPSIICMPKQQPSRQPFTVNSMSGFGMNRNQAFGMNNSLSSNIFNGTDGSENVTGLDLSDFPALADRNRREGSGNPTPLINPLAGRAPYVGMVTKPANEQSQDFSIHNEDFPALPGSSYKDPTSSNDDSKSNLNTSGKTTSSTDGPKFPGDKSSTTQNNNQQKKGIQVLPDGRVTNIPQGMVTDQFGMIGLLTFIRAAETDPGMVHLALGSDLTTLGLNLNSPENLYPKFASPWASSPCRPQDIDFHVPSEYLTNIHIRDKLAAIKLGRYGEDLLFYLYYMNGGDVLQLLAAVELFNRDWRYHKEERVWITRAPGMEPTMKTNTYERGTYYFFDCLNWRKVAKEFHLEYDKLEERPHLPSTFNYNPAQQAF
UniProt Q9H444, sequence (Q9H444 whole entry, looked up): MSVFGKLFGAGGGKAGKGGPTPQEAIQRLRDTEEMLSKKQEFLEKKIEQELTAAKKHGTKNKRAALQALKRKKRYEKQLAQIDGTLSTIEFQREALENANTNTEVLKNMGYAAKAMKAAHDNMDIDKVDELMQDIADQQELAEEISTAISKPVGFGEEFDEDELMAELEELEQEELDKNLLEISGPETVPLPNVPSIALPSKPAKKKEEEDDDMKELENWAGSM
UniProt Q96G23, sequence (Q96G23 whole entry, looked up): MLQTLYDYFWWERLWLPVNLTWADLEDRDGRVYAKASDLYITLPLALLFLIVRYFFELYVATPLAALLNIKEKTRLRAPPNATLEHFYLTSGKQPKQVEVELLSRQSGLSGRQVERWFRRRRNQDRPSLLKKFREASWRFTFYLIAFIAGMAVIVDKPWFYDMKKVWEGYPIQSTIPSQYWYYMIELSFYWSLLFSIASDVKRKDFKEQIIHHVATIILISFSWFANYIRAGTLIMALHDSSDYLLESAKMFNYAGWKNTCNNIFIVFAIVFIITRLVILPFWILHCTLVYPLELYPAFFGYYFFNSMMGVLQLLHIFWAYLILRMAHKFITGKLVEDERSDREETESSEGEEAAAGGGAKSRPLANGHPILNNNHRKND
UniProt P19397, sequence (P19397 whole entry, looked up): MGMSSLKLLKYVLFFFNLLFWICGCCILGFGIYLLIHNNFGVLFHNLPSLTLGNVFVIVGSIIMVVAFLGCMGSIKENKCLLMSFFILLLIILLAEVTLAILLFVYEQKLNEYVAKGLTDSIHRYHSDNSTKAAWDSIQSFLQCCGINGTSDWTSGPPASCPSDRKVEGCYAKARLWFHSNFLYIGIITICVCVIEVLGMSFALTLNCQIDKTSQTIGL
UniProt Q13555, sequence (Q13555 whole entry, looked up): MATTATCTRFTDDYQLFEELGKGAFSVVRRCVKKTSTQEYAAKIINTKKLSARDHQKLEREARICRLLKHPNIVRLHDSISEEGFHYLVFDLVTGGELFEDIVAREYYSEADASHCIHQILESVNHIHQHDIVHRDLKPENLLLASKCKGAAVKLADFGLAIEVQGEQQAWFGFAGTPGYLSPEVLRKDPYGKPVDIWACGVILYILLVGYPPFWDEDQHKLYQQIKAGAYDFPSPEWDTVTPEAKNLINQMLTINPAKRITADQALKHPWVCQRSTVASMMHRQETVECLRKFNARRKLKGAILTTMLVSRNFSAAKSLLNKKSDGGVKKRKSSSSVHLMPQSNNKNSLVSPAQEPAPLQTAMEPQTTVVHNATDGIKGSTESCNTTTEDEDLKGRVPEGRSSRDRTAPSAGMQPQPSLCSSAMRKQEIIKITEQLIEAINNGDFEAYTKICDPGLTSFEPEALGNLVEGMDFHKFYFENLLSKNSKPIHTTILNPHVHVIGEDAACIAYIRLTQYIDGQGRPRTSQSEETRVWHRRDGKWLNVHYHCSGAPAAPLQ
UniProt P35520, sequence (P35520 whole entry, looked up): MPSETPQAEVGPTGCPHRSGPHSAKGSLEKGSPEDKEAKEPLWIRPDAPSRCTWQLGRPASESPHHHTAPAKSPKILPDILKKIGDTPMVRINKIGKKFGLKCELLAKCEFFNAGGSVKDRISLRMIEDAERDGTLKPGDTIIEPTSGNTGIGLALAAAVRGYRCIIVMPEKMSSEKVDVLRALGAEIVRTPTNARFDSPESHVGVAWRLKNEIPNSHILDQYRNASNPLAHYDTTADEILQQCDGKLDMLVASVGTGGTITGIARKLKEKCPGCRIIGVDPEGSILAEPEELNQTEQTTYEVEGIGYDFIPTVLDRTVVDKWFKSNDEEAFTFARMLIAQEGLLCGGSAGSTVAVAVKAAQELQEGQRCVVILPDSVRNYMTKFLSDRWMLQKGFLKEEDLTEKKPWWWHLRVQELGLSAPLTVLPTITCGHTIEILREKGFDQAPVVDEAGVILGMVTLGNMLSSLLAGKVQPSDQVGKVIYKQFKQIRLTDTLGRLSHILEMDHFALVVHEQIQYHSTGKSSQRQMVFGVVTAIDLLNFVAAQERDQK

Row | Target | log2 fold change (IRAK-1-4 Inhibitor I) | log2 fold change (ibrutinib) | log2 fold change [1] | log2 fold change (ralimetinib) | log2 fold change [2] | log2 fold change [3] | log2 fold change [4] | log2 fold change (pinometostat) | log2 fold change [5] | log2 fold change [6] | log2 fold change [7] | log2 fold change [8] | log2 fold change [9] | log2 fold change [10] | log2 fold change (Nexturastat A) | log2 fold change (vemurafenib) | log2 fold change [11] | log2 fold change [12] | log2 fold change (givinostat) | log2 fold change (barasertib)
1 | COPS3 (UniProt Q9UNS2) | 0.029 | 0.011 | -0.023 | -0.096 | -0.014 | 0.028 | -0.065 | -0.046 | -0.007 | -0.003 | -0.008 | -0.013 | 0.009 | 0.034 | -0.02 | 0.004 | 0.011 | -0.044 | -0.056 | 0.016
2 | CBX1 (UniProt P83916) | -0.105 | -0.001 | -0.038 | -0.054 | 0.013 | 0.034 | -0.007 | -0.143 | -0.026 | -0.288 (active) | 0.049 | -0.005 | 0.04 | 0.318 (active) | -0.026 | 0.07 | 0.057 | -0.011 | -0.042 | -0.009
3 | CNOT2 (UniProt Q9NZN8) | 0.112 | 0.013 | -0.045 | -0.027 | -0.038 | -0.112 | 0.013 | 0.05 | -0.005 | 0.059 | -0.075 | 0.136 | -0.027 | 0.008 | 0.017 | -0.03 | 0.006 | -0.018 | 0.059 | 0.01
4 | CHD3 isoform 3 (UniProt Q12873) | -0.052 | -0.1 | -0.284 | 0.36 | -0.075 | -0.319 | 0.186 | 0.071 | 0.125 | -0.009 | 0.03 | -0.035 | 0.016 | -0.077 | 0.056 | 0.113 | 0.138 | 0.081 | 0.226 | 0.046
5 | CERS2 (UniProt Q96G23) | 0.06 | -0.013 | 0.125 | -0.026 | -0.176 | -0.425 (active) | 0.034 | 0.042 | 0.003 | -0.04 | -0.02 | 0.015 | 0.036 | 0.019 | -0.083 | -0.018 | 0.101 | -0.013 | -0.038 | -0.002
6 | CAMSAP1 isoform 3 (UniProt Q5T5Y3) | -0.076 | -0.069 | -0.29 | -0.031 | -0.062 | -0.078 | 0.031 | 0.121 | -0.056 | 0.108 | 0.03 | -0.009 | -0.02 | -0.101 | 0.168 | -0.274 | 0.042 | -0.19 | 0.151 | 0.077
7 | CBR1 (UniProt P16152) | 0.023 | 0.009 | 0.031 | 0.097 | -0.007 | 0.061 | -0.088 | -0.035 | -0.009 | 0.028 | 0.006 | -0.023 | 0.005 | 0.038 | -0.032 | -0.001 | 0.074 | 0.051 | 0.005 | 0.025
8 | CCDC9 (UniProt Q9Y3X0) | -0.05 | 0.078 | 0.173 | 0.031 | 0.053 | 0.105 | 0.087 | -0.024 | 0.021 | 0.296 (active) | -0.042 | 0.007 | 0.019 | 0.055 | 0.119 | -0.007 | -0.009 | -0.004 | -0.069 | 0.021
9 | CHMP4B (UniProt Q9H444) | 0.068 | -0.024 | 0.015 | 0.039 | 0.015 | 0.014 | -0.003 | -0.032 | 0.046 | -0.011 | 0.181 | 0.008 | -0.073 | 0.007 | -0.04 | -0.036 | -0.126 | -0.02 | -0.061 | 0.001
10 | CD53 (UniProt P19397) | 0.097 | 0.033 | -0.026 | -0.24 | -0.021 | 0.229 | 0.051 | -0.014 | -0.004 | 0.105 | -0.062 | -0.099 | -0.13 | -0.095 | -0.006 | -0.035 | -0.182 | -0.092 | -0.006 | -0.102
11 | CKS1B (UniProt P61024) | -0.011 | -0.008 | -0.127 | 0.222 (active) | 0.001 | 0.027 | -0.031 | -0.044 | 0.036 | 0.054 | -0.043 | -0.094 | -0.121 | 0.036 | -0.005 | 0.056 | -0.17 | -0.38 | -0.034 | 0.029
12 | CD55 isoform 7 (UniProt P08174) | -0.043 | 0.071 | -0.008 | 0.016 | 0.037 | 0.155 | -0.012 | 0.019 | 0.02 | -0.054 | 0.037 | -0.006 | 0.021 | 0.049 | 0.072 | -0.031 | -0.053 | 0.088 | 0 | -0.057
13 | CAMK2G isoform 6 (UniProt Q13555) | -0.008 | 0.004 | 0.181 | 0.118 | 0.039 | -0.016 | 0.038 | 0.067 | -0.075 | 0.063 | 0.048 | -0.055 | 0.131 | -0.011 | 0.094 | -0.026 | 0.11 | 0.15 | 0.025 | 0.065
14 | CHAC2 (UniProt Q8WUX2) | 0.038 | -0.058 | -0.009 | -0.021 | 0.085 | 0.03 | 0 | 0.01 | -0.061 | -0.036 | -0.001 | 0.025 | 0.037 | 0.015 | -0.026 | 0.04 | 0.031 | -0.08 | 0.007 | 0.079
15 | CBS (UniProt P35520) | 0.044 | -0.007 | 0.008 | -0.01 | 0.027 | 0.036 | -0.013 | -0.048 | 0.034 | 0.001 | 0.031 | -0.001 | 0.004 | 0.019 | -0.08 | -0.021 | -0.004 | -0.016 | -0.135 | 0.02
16 | CRKL (UniProt P46109) | 0.035 | -0.102 | -1.24 (active) | -0.054 | -0.004 | 0.042 | 0.057 | -0.022 | 0.042 | -0.008 | -1.25 (active) | -0.029 | 0.014 | 0.019 | -0.003 | -0.018 | -0.009 | -0.024 | 0.009 | 0.01
